Consider 16 compounds from PubChem BioAssay (EPA / NIEHS).

Inconclusive results are not listed. Active and inactive are the calls of the source. The calls were made as follows: active = hit-call score of the fitted dose curve at least 0.9, where 1 is the maximum; inconclusive = response in the unintended direction; inactive = score below 0.9.

Chain of Luciferin 4-monooxygenase (Photinus pyralis) (P08659 whole entry, looked up): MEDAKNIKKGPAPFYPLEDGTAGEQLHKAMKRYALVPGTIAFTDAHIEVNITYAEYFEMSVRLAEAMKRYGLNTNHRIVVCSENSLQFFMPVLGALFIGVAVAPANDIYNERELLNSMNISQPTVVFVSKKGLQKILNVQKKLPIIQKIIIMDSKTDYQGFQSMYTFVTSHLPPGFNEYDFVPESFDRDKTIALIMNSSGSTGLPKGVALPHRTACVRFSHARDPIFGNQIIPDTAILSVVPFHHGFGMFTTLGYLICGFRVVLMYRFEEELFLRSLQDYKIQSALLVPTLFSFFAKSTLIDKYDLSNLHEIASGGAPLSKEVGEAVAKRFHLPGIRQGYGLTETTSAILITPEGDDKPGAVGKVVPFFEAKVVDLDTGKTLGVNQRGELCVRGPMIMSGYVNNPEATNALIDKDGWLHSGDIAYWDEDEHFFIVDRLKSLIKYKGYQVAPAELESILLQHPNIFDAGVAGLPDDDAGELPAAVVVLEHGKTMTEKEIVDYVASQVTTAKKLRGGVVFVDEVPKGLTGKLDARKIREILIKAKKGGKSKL

This assay has as its target Luciferin 4-monooxygenase (Photinus pyralis) (UniProt P08659). Nature of the assay: CCTE_Simmons_QuantiLum_inhib_2: CCTE's Firefly Luciferase Inhibition Assay, Simmons Lab (AID 2283767).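 As to AC50: potency for inhibitors that lower luciferase luminescence relative to DMSO.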 The procedure:
CCTE_Simmons_QuantiLum_inhib_2 is a biochemical, single-readout assay that uses purified luciferase enzyme in a cell-free assay.Measurements were taken 0.5 hour after chemical dosing in a 384-well plate.CCTE_Simmons_QuantiLum_inhib_2 is the assay component measured from the CCTE_Simmons_QuantiLum_inhib_2 assay. It is designed to make measurements of enzyme activity, a form of enzyme reporter, as detected with bioluminescence signals by Luciferase-coupled Quantilum levels technology. This is a secondary assay to CCTE_Simmons_AUR_TPO to evaluate nonspecific enzyme inhibition.Data from the assay component CCTE_Simmons_QuantiLum_inhib_2 was analyzed at the endpoint, CCTE_Simmons_QuantiLum_inhib_2, in the positive analysis fitting direction relative to DMSO as the negative control and baseline of activity. Using a type of enzyme reporter, measures of enzyme activity for loss-of-signal activity can be used to understand inhibition of firefly luciferase. This is an assay endpoint to indicate nonspecific protein inhibition for comparison to aeid 1508 for thyroperoxidase inhibition. To generalize the intended target to other relatable targets, this assay endpoint is annotated to the oxidoreductase intended target family, where the subfamily is monooxygenase.
Quanti-Lum recombinant luciferase (Promega; Madison, Wisconsin) was diluted to 76.9 ng/ml with 200mM potassium phosphate buffer supplemented with 1 mg/ml bovine serum albumin and 65ul (5ng recombinant luciferase) per well was dispensed into opaque, white 384-well plates (Greiner, BioExpress) using an automated liquid handler (BioTek MicroFlo) with a plastic 5 ul tubing cassette. Test compounds were administered using the HDRT as described earlier to achieve a 0.5% final DMSO concentration. Microplates were incubated at 37C in the dark for 30min to mimic the AUR-TPO assay conditions. Luciferase detection reagent (25 ul per well; 9.2 mM dithiothreitol, 75uM Coenzyme A, 147uM dATP, 150uM D-luciferin, 8.9 mM Tricine, 297uM (MgCO3)4.Mg(OH)2.5H20, 742uM MgSO4, 27.8uM EDTA, pH 7.8, final assay concentrations) was then added using a BMG Clariostar plate reader equipped with syringe injectors (BMG LabTech; GmbH). Plates were read using a kinetic luminescence protocol (top read) whereby each well was individually injected with luciferase detection reagent immediately prior to measurement. Three biological replicates of technical singles were run for every chemical concentration tested. A titrated range of LUCINH2 served as a positive control on each plate of the luciferase inhibition screening assay. Test chemicals were administered as a titrated series of 8 concentrations from 5 nM up to 87.5 uM [final] for 30 minutes prior to single endpoint detection. Dimethylsulfoxide [DMSO] was used as the vehicle control. Luciferase Inhibitor I [2-(5-(2-Methoxyphenyl)-1,2,4-oxadiazol-3-yl)pyridine] was used as the positive control and was administered as a titrated series of 8 concentrations from 1 nM up to 100 uM [final].
Turning to `CN1CSC(=S)N(C)C1`, the AC50 – broadly, the midpoint of the concentration-response curve, whichever way the signal moves – is 40.5 µM (active).

Regarding `CC1(c2ccc(Oc3ccccc3)cc2)OC(=O)N(Nc2ccccc2)C1=O` (stereo unspecified), the outcome was inactive.

For `COP(=O)(OC)OC=C(Cl)Cl`, the compound was called inactive.

On to `COP(=S)(OC)Oc1ccc(SC)c(C)c1`, for which the compound was classed as inactive.

With `N#CN`, the call was inactive.

On to `CCCN(CCOc1c(Cl)cc(Cl)cc1Cl)C(=O)n1ccnc1`, for which the compound was called inactive.

As to `O=C1c2ccccc2C(=O)N1SC(Cl)(Cl)Cl`, the outcome was inactive.

For `Oc1ccc(Cl)cc1Cc1ccccc1`, the compound was called inactive.

Turning to `O=S(=O)(O)C(F)(F)C(F)(F)C(F)(F)C(F)(F)C(F)(F)C(F)(F)C(F)(F)C(F)(F)F`, the outcome was inactive.

As to `CNC(=O)/C=C(\C)OP(=O)(OC)OC`, the call was inactive.

As to `CNC(=O)Oc1cccc(N=CN(C)C)c1`, the call was inactive.

As to `COc1nn(CSP(=S)(OC)OC)c(=O)s1`, the result was inactive.

As to `COP(=S)(OC)Oc1ccc([N+](=O)[O-])cc1`, the compound was classed as inactive.

With `Oc1cc(Cl)ccc1Oc1ccc(Cl)cc1Cl`, the result was inactive.

Consider `O=C(Nc1ccccc1)Nc1cnns1`, for which the result was inactive.

`CNC(=O)CSP(=S)(OC)OC`: the AC50 is 34.2 µM (active).
